Values joined by “and” are separate entries in the source; they are usually repeats but may differ in a detail not shown here. Identical values can stand only once. Results filed as inconclusive are left out. Unmarked numbers belong to inactive results. Active and inactive are the calls of the source. Calls follow the shape of the dose curve; as a rule, active = well fitted inhibition curve with a large enough effect; inconclusive = small, poorly fitted or top-dose-only effect; inactive = flat fitted curve, though single readings scatter. Non-standard residues stand in square brackets, D forms with d. Residues, ends and D or L forms follow the SMILES beside them. *: point of attachment. Sta = CC(C)C[C@H](N)[C@@H](O)CC(=O)O; Isovaleryl = CC(C)CC(=O)*
experiment: BET inhibitor-based combinations targeting novel dependencies in MECOM-rearranged (r) AML: AML-191 cell line (AID 2202236; also: nearly all actives have a fitted effect of over 35% in size;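 as to viability (% of control): plate controls were vehicle wells for no effect and wells without cells for full effect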); conditions: AML-191 viability, CellTiter-Glo luminescence, 48 h; series mostly up to 46 µM
From the text: Ecotropic viral insertion site 1 (EVI1) is located on chromosome 3q26.2 as part of the MECOM (MDS and EVI1 complex) locus. Under normal hematopoiesis, EVI1 is a regulator of hematopoietic stem cell maintenance and self-renewal and EVI1 levels decrease as the cells differentiate. In approximately 5-10% of de novo acute myeloid leukemia (AML) EVI1 is aberrantly expressed, including Chromosomal inv(3)(q21;q26.2) or t(3;3)(q21;q26.2) alterations (MECOM-r) that account for about 50% of AML with EVI1 overexpression 31. AMLs with high levels of EVI1 have a poor prognosis and an overall survival time averaging between 10-14 months. EVI1 overexpression confers resistance in leukemia cells, highlighting the need to develop new targeted therapies for EVI1 overexpressing AMLs.
Here, we performed an unbiased chemical drug screening by evaluating the single agent activity of a collection of 2,480 oncology-focused, approved and investigational drugs (NCATS Mechanism Interrogation Plates, MIPE v5.0) against a panel of seven AML cell lines. These included four MECOM-r cell-lines (AML-191, AML-194, UCSD-AML1 and HNT-34) and three non-MECOM-r AMLs (MV4-11, OCI-AML3 and SET-2). Exploiting the mechanistic redundancy built in the library, we identified target-level sensitivities in MECOM-r AML cells and relative activity as compared to other AML subtypes.
A collection of 2480 mechanistically annotated dugs (MIPE v5.0) was used to screen four 3q26.2 rearranged AML cell lines and three non-3q26.2 rearranged AML cell lines. This library purposely exploits redundancy by including multiple inhibitors of key onco-targets, while simultaneously encompassing mechanistic diversity, targeting more than 800 distinct mechanisms of action. Briefly, cells were seeded in 5 uL of growth media using a Multidrop Combi dispenser into 1536 well white polystyrene tissue culture treated plates (Corning) at a density of 500cells/well. For each cell-line, for each of the 2480 drugs in MIPE v5.0 library, an 11-point dose curve was generated via a 1536 pin-tool. Plates were incubated for 48 hr at standard incubator conditions, covered by a stainless steel gasketed lid to prevent evaporation. Cell viability was determined by luminescence based, Cell Titer Glo assay (Promega). In detail, 3 uL of Cell Titer Glo were added to each well and plates were incubated at room temperature for 15 min with a stainless-steel lid in place. Luminescence readings were taken using a Viewlux (PerkinElmer) with a 2 s exposure time per plate. Compound dose-response curves were normalized to DMSO and empty well controls on each plate. Quantitative drug activity data from dose-response curves was determined utilizing area Under the Curve (AUC) and Z-transformed AUC (Z-AUC, a mean-centering transformation applied to each individual cell-line screened).
Potency is read from the fitted curve at half-maximal effect.

Row | Compound | Potency | viability (% of control)
1 | Clc1ccc(C(c2ccccc2Cl)C(Cl)Cl)cc1 (stereo not given) | inactive | –
2 | CCCCOc1nc(N)c2c(n1)N(Cc1cccc(CN3CCCC3)c1)CC(=O)N2 | inactive | –
3 | O=C(O)c1ccc2cc(-c3ccc(O)c(C45CC6CC(CC(C6)C4)C5)c3)ccc2c1 | 0.934 µM (active) | –
4 | O=C(NC(Cc1cc(=O)[nH]c2ccccc12)C(=O)O)c1ccc(Cl)cc1 (stereo not given) | inactive | –
5 | Cc1ncc(NC(=O)c2ccc(CN3CCN(C)CC3)c(C(F)(F)F)c2)cc1Nc1nccc(-c2cccnc2)n1 | 18.6 µM (active) | –
6 | COc1ccc(-c2cc3nccn3c(Nc3ncccc3C(N)=O)n2)cc1OC | 8.33 µM (active) | –
7 | CCCCC(=O)O[C@]1(C(=O)CO)[C@@H](C)C[C@H]2[C@@H]3CCC4=CC(=O)C=C[C@]4(C)[C@@]3(F)[C@@H](O)C[C@@]21C | 0.0132 µM (active) | –
8 | O=C(CCl)Nc1cccc(NC2=NS(=O)(=O)c3ccccc32)c1 | 8.33 µM (active) | –
9 | CCc1ccc(OCc2ccccc2C(=O)Nc2ccc3nc(C)cc(N)c3c2)cc1 | 7.42 µM (active) | –
10 | COc1c(N2C[C@@H]3CCCN[C@H]3C2)c(F)cc2c(=O)c(C(=O)O)cn(C3CC3)c12 | inactive | –
11 | Cc1nc(-c2cccnc2)sc1C(=O)Nc1ccccc1-c1cn2c(CN3CCOCC3)csc2n1 | inactive | –
12 | COc1cc(OC)c(/C=C/S(=O)(=O)Cc2ccc(OC)c(NCC(=O)O)c2)c(OC)c1 | 0.235 µM (active) | –
13 | NCCc1cnc[nH]1 | inactive | –
14 | CN(C)c1ccc(C2Nc3ccc4ccccc4c3C3=C2C(=O)CC(C)(C)C3)cc1Br (stereo not given) | inactive | –
15 | CN1CCC(COc2cnc(-c3cccc(Cn4nc(-c5cccc(C#N)c5)ccc4=O)c3)nc2)CC1 | inactive | –
16 | COc1cc(N2CCC(O)CC2)ccc1Nc1cc(Nc2ccccc2S(=O)(=O)C(C)C)c2cc[nH]c2n1 | 16.6 µM (active) | –
17 | Oc1cc(O)cc(/C=C/c2ccc(O)c(O)c2)c1 | 16.6 µM (active) | –
18 | Fc1ccc2[nH]ccc2c1-c1nc(N2CCOCC2)c2sc(CN3CCN(CC4CC4)CC3)cc2n1 | 10.5 µM (active) | –
19 | CC(C)CC(=O)N[C@H](C(=O)N[C@H](C(=O)N[C@@H](CC(C)C)[C@@H](O)CC(=O)N[C@@H](C)C(=O)N[C@@H](CC(C)C)[C@@H](O)CC(=O)O)C(C)C)C(C)C (Isovaleryl-VV[Sta]A[Sta]-OH) | inactive | –
20 | C=C1c2cccc(O)c2C(O)=C2C(=O)[C@@]3(O)C(O)=C(C(N)=O)C(=O)[C@@H](N(C)C)[C@@H]3[C@@H](O)[C@H]12 | inactive | –

Row | Compound | Potency | viability (% of control)
21 | C=CC(=O)Nc1cccc(Nc2nc(Nc3ccc(NC4CN(CCF)C4)cc3OC)ncc2C(F)(F)F)c1 | 13.2 µM (active) | –
22 | CC(C)S(=O)(=O)c1ccc2nccc(Nc3ccc4scnc4c3)c2c1 | inactive | –
23 | CC(=O)NC(CS)C(=O)O (stereo not given) | inactive | –
24 | O=C(O)c1ccc(CCCc2ccc(OCCc3ccc(F)cc3)cc2)o1 | inactive | –
25 | O=C(Nc1nc2cccc(-c3ccc(CN4CCS(=O)(=O)CC4)cc3)n2n1)C1CC1 | 9.34 µM (active) | –
26 | CCCCCN(CCC12CC3CC(CC(C3)C1)C2)C(=O)NCCCc1ccncc1 | 20.9 µM (active) | –
27 | COc1cc(C(=O)NC2CCN(C)CC2)ccc1Nc1ncc2c(n1)N(C1CCCC1)CCC(=O)N2C(C)C | 18.6 µM (active) | –
28 | COc1c(C)cnc(Cn2cnc3c(Cl)nc(N)nc32)c1C | 0.525 µM (active) | –
29 | C[C@@H]1O[C@@H](O[C@@H]2\C=C/C=C\C=C/C=C\C[C@H](C)OC(=O)/C=C\[C@H]3O[C@@H]3C[C@H](O)C[C@]3(O)C[C@@H](O)[C@@H](C(=O)O)[C@H](C2)O3)[C@H](O)[C@H](N)[C@@H]1O | inactive | –
30 | COc1cc2c(Nc3ccc(Cl)c(Cl)c3F)ncnc2cc1OCC1C[C@@H]2CN(C)C[C@@H]2C1 (stereo not given in full) | 14.8 µM (active) and 10.5 µM (active) | –
31 | O=C1C(c2c(O)[nH]c3ccccc23)=Nc2ccccc21 | inactive | –
32 | CN1C(=O)c2sccc2N(C)c2nc(Nc3ccc(S(N)(=O)=O)cc3)ncc21 | 3.72 µM (active) | –
33 | COc1ccc2c(Oc3ccc(NC(=O)c4c(C)n(CC(C)(C)O)n(-c5ccccc5)c4=O)cc3F)ccnc2c1 | 20.9 µM (active) | –
34 | Cn1cc(-c2ccc(F)c(C(F)(F)F)c2)nc1C1CCN(c2ncnc3[nH]ncc23)CC1 | 20.9 µM (active) | –
35 | Cc1ccccc1-n1c(Cn2nc(-c3cccc(O)c3)c3c(N)ncnc32)nc2cccc(C)c2c1=O | 14.8 µM (active) | –
36 | Cn1cnc2c1c(=O)[nH]c(=O)n2C | inactive | –
37 | Cc1cc(OCCCS(C)(=O)=O)cc(C)c1-c1cccc(COc2ccc3c(c2)OC[C@H]3CC(=O)O)c1 | inactive | –
38 | Nc1ccn(C[C@@H](CO)OCP(=O)(O)O)c(=O)n1 | – | 91.5% [at 8.46 µM]
39 | C#CC[C@H](c1nc2cc(Cl)ccc2c(=O)n1Nc1ccccc1)N(CCCN)C(=O)c1cccc(Cl)c1F | 3.32 µM (active) | –
40 | CC(C)OC(=O)C1=CN(C(=O)c2ccc(F)c(F)c2)CC(C)(C)c2c1[nH]c1ccccc21 | inactive | –

— PubChem BioAssay (NCATS)
